Common to all, as to conditions: mRNA level, 48 h; actives raise or lower the signal
Read-out in test [1]: ATP-citrate lyase (ACLY), ACLY (gene 47)
The test is described as follows: LTEA_HepaRG_ACLY: Life Technologies and Expression Analysis (LTEA) Assay for ATP-citrate lyase (ACLY) using HepaRG (AID 2283466). Summed up: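 ACLY mRNA quantified by qRT-PCR on Fluidigm arrays against three housekeeping genes, after 48 h chemical treatment of HepaRG cells (top concentration 100 uM, half-log steps, 0.5% DMSO vehicle). Up- or down-regulation fitted relative to DMSO.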

Read-out in test [2]: Peroxisomal acyl-coenzyme A oxidase 1 (ACOX1) gene, ACOX1 (gene 51)
The experiment in a line: LTEA_HepaRG_ACOX1: Life Technologies and Expression Analysis (LTEA) Assay for Peroxisomal acyl-coenzyme A oxidase 1 (ACOX1) gene using HepaRG (AID 2283467). The method, boiled down: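 ACOX1 transcript levels were quantified by TaqMan qRT-PCR against three housekeeping genes after 48 h chemical exposure of differentiated human HepaRG cells. Exposure used eight half-log steps topping at 100 uM, 0.5% DMSO vehicle, in duplicate. Bidirectional curve fits were made relative to DMSO.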

Read-out in test [3]: Alkaline Phosphatase, Placental (ALPP) gene, ALPP (gene 250)
The experiment in a line: LTEA_HepaRG_ALPP: Life Technologies and Expression Analysis (LTEA) Assay for Alkaline Phosphatase, Placental (ALPP) gene using HepaRG (AID 2283468). Summed up: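 Using human liver HepaRG cells, chemicals are tested in duplicate over 48 h at half-log concentrations topping at 100 uM; phenobarbital 1 mM serves as induction control. ALPP mRNA change by qRT-PCR, bidirectional fit against vehicle.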

Read-out in test [4]: Bcl-2 (BAD) gene, BAD (gene 572)
The test is described as follows: LTEA_HepaRG_BAD: Life Technologies and Expression Analysis (LTEA) Assay for Bcl-2 (BAD) gene using HepaRG (AID 2283469). Summed up: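 Read-out: qRT-PCR of BAD mRNA, normalized to three housekeeping genes. Human HepaRG cultures got 48 h chemical exposure in 0.5% DMSO, duplicate eight-point half-log series topping at 100 uM. Gain or loss of signal fitted versus DMSO vehicle.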

Read-out in test [5]: Bcl-2 (BAX) gene, BAX (gene 581)
The test is described as follows: LTEA_HepaRG_BAX: Life Technologies and Expression Analysis (LTEA) Assay for Bcl-2 (BAX) gene using HepaRG (AID 2283470). The method, boiled down:
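Cells were thawed, plated for 48 h, moved to serum-free induction medium and dosed for 48 h (highest concentration 100 uM, half-log steps, 0.5% DMSO). Total RNA was then analysed for BAX expression by qRT-PCR.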

Read-out in test [6]: adenosine kinase (ADK) gene, ADK (gene 132)
The experiment in a line: LTEA_HepaRG_ADK: Life Technologies and Expression Analysis (LTEA) Assay for adenosine kinase (ADK) gene using HepaRG (AID 2283471). The method, boiled down: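 HepaRG (human liver), 48 h chemical exposure, 8-pt half-log series, top 100 uM, 0.5% DMSO vehicle. Readout: ADK mRNA by qRT-PCR vs housekeeping genes; bidirectional curve fit relative to DMSO baseline.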

Read-out in test [7]: Alpha-fetoprotein (AFP) gene, AFP (gene 174)
The test is described as follows: LTEA_HepaRG_AFP: Life Technologies and Expression Analysis (LTEA) Assay for Alpha-fetoprotein (AFP) gene using HepaRG (AID 2283472). The method, boiled down: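 Chemicals were tested on differentiated HepaRG cells for 48 hours at eight concentrations up to 100 uM, with 0.5% DMSO as vehicle. AFP expression was then quantified by qRT-PCR and analyzed for gain or loss relative to DMSO.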

Read-out in test [8]: BCL2L11 (gene 10018)
The test is described as follows: LTEA_HepaRG_BCL2L11: Life Technologies and Expression Analysis (LTEA) Assay for Bcl-2 (BCL2L11) gene using HepaRG (AID 2283473). Summed up: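 Human hepatic HepaRG cultures are treated 48 h with test chemicals (maximum 100 uM, 0.5% DMSO vehicle). Expression of BCL2L11 is measured by qRT-PCR against ACTB, GAPDH and POLR2A, with activity in either direction scored relative to vehicle.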

Read-out in test [9]: Apolipoprotein A-V (APOA5) gene, APOA5 (gene 116519)
The experiment in a line: LTEA_HepaRG_APOA5: Life Technologies and Expression Analysis (LTEA) Assay for Apolipoprotein A-V (APOA5) gene using HepaRG (AID 2283474). The method, boiled down:
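Concentration-response of APOA5 expression in HepaRG: eight half-log doses to 100 uM, 48 h, qRT-PCR normalized to ACTB/GAPDH/POLR2A, bidirectional fitting with 0.5% DMSO as baseline.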

Read-out in test [10]: Apoptosis regulator Bcl-2 (Homo sapiens) (UniProt P10415)
The experiment in a line: LTEA_HepaRG_BCL2: Life Technologies and Expression Analysis (LTEA) Assay for Bcl-2 gene using HepaRG (AID 2283475). Summed up:
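Plated human HepaRG cells are exposed to test chemicals for 48 h across eight concentrations from 100 uM downward in half-log steps (0.5% DMSO). BCL2 expression is then measured by qRT-PCR with housekeeping normalisation and fitted bidirectionally against vehicle.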

Read-out in test [11]: Bcl-2 (BID) gene, BID (gene 637)
The test is described as follows: LTEA_HepaRG_BID: Life Technologies and Expression Analysis (LTEA) Assay for Bcl-2 (BID) gene using HepaRG (AID 2283476). Summed up:
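Cells are plated, cultured 48 h, switched to serum-free induction medium, then dosed 48 h (100 uM top, half-log steps, 0.5% DMSO). RNA is isolated and BID expression read by qRT-PCR.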

Read-out in test [12]: Caspase-3 (Homo sapiens) (UniProt P42574)
The test is described as follows: LTEA_HepaRG_CASP3: Life Technologies and Expression Analysis (LTEA) Assay for cysteine-aspartic acid protease (CASP3) using HepaRG (AID 2283477). Summed up:
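Transcript-level assay: CASP3 mRNA in human HepaRG after 48 h treatment, eight half-log concentrations from 100 uM in 0.5% DMSO, quantified by qRT-PCR.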

Read-out in test [13]: Cytochrome P450 (CYP24A1), CYP24A1 (gene 1591)
The test is described as follows: LTEA_HepaRG_CYP24A1: Life Technologies and Expression Analysis (LTEA) Assay for Cytochrome P450 (CYP24A1) using HepaRG (AID 2283478). The method, boiled down: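 Gene expression of CYP24A1 by TaqMan qRT-PCR in HepaRG after 48 h treatment, highest concentration 100 uM; activity fitted in both directions relative to DMSO vehicle.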

Read-out in test [14]: Cytochrome P450 (CYP1A2), CYP1A2 (gene 1544)
The test is described as follows: LTEA_HepaRG_CYP1A2: Life Technologies and Expression Analysis (LTEA) Assay for Cytochrome P450 (CYP1A2) using HepaRG (AID 2283479). The method, boiled down: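 In duplicate wells, HepaRG cultures maintained in 0.5% DMSO were treated 48 h across an 8-point, half-log series topping at 100 uM; phenobarbital (1 mM) served as induction control. Expression was read by qRT-PCR.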

Read-out in test [15]: cysteine-aspartic acid protease (CASP8), CASP8 (gene 841)
The test is described as follows: LTEA_HepaRG_CASP8: Life Technologies and Expression Analysis (LTEA) Assay for cysteine-aspartic acid protease (CASP8) using HepaRG (AID 2283480). The method, boiled down: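 CASP8 transcript measured by TaqMan qRT-PCR with ACTB/GAPDH/POLR2A normalization, after 48 h chemical exposure of HepaRG cells in serum-free induction medium. Eight concentrations, top 100 uM, half-log steps, 0.5% DMSO vehicle; fits in both directions versus DMSO.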

Read-out in test [16]: Cytochrome P450 (CYP2B6), CYP2B6 (gene 1555)
The experiment in a line: LTEA_HepaRG_CYP2B6: Life Technologies and Expression Analysis (LTEA) Assay for Cytochrome P450 (CYP2B6) using HepaRG (AID 2283481). Summed up:
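Human HepaRG, 48 h dosing, 0.5% DMSO vehicle, top dose 100 uM. CYP2B6 transcript by qRT-PCR, housekeeping-normalized, bidirectional curve fit.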

Read-out in test [17]: Cytochrome P450 2C19 (Homo sapiens) (UniProt P33261)
The experiment in a line: LTEA_HepaRG_CYP2C19: Life Technologies and Expression Analysis (LTEA) Assay for CYP2C19 using HepaRG (AID 2283482). Summed up:
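Endpoint: CYP2C19 mRNA change, bidirectional fit vs 0.5% DMSO. Cells: HepaRG, 48 h exposure, eight-point series topping at 100 uM. Quantitation: qRT-PCR normalized to ACTB, GAPDH, POLR2A.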

Read-out in test [18]: CYP2C8 (gene 1558)
The test is described as follows: LTEA_HepaRG_CYP2C8: Life Technologies and Expression Analysis (LTEA) Assay for CYP2C8 using HepaRG (AID 2283483). Summed up: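 CYP2C8 expression measured by TaqMan qRT-PCR and normalized to three housekeeping genes. HepaRG cultures were treated for 48 h with an eight-point half-log series topping at 100 uM, vehicle 0.5% DMSO, duplicates; fitted both directions against DMSO.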

Read-out in test [19]: CYP2C9 (gene 1559)
The test is described as follows: LTEA_HepaRG_CYP2C9: Life Technologies and Expression Analysis (LTEA) Assay for CYP2C9 using HepaRG (AID 2283484). The method, boiled down:
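CYP2C9 transcript level, quantified by TaqMan qRT-PCR against three housekeeping genes, was fitted bidirectionally relative to 0.5% DMSO. HepaRG cultures were treated 48 h, in duplicate, at eight half-log concentrations topping at 100 uM.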

Read-out in test [20]: CYP2E1 (gene 1571)
The experiment in a line: LTEA_HepaRG_CYP2E1: Life Technologies and Expression Analysis (LTEA) Assay for CYP2E1 using HepaRG (AID 2283485). The method, boiled down: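 Readout is qRT-PCR of CYP2E1 mRNA, normalized to three housekeeping genes and fitted bidirectionally against 0.5% DMSO. HepaRG cells were dosed 48 h at eight concentrations, highest 100 uM with half-log dilutions.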

Activity calls are given as the source filed them. How the source made its calls: active means hit-call score of the fitted dose curve at least 0.9, where 1 is the maximum; inactive means score below 0.9.

These results are taken from PubChem BioAssay (EPA / NIEHS).

Chain of Cytochrome P450 2C19 (Homo sapiens) (P33261 whole entry, looked up): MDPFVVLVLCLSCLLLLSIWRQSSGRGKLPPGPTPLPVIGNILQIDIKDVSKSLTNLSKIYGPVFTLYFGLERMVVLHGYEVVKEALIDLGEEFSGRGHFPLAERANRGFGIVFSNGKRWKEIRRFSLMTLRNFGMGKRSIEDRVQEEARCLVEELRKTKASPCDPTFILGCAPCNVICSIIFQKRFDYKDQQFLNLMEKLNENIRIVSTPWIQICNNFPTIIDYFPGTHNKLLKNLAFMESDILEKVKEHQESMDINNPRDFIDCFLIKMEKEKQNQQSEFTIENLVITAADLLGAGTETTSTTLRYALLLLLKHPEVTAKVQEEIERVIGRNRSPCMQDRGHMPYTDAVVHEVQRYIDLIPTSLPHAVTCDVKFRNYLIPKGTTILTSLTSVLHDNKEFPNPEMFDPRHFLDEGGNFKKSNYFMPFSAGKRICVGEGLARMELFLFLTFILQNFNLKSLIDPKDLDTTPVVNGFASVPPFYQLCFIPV
Chain of Apoptosis regulator Bcl-2 (Homo sapiens) (P10415 whole entry, looked up): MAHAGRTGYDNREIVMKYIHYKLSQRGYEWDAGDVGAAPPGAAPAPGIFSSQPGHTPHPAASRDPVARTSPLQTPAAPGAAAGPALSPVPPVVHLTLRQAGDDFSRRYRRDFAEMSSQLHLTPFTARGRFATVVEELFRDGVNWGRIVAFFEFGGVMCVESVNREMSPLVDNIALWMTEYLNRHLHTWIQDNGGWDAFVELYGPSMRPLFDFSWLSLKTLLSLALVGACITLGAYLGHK
Chain of Caspase-3 (Homo sapiens) (P42574 whole entry, looked up): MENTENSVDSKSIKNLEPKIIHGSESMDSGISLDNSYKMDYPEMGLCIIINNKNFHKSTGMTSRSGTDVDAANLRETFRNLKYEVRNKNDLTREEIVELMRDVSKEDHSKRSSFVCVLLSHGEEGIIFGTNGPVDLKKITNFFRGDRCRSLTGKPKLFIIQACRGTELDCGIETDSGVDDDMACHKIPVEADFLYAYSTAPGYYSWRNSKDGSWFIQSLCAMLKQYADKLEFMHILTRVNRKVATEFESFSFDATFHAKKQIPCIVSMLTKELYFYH

For the molecule `N#CCCCCC#N`, the call in test [1], in test [2], in test [3], in test [4], in test [5] and in test [6] was inactive. The result in test [7], in test [8], in test [9], in [10], in test [11] and in [12] was inactive. Also, the result in [13], in [14], in test [15], in [17], in [18] and in test [19] was inactive. Moreover, in test [20], the call was inactive. The half-maximal activity concentration (AC50) in test [16] was 50 µM (active).
Regarding `O=[N+]([O-])c1ccc(Cl)cc1`, the molecule was called inactive in test [1], in test [2], in [3], in test [4], in test [5] and in [6]. In addition, the call in test [7], in test [8], in test [9], in [10], in test [11] and in test [12] was inactive. For the same molecule, the outcome in [13], in test [14], in [15], in test [16], in test [17] and in test [18] was inactive. Moreover, the outcome in test [19] and in test [20] was inactive.
For the molecule `O=C(CCl)c1ccccc1`, the result in [1], in [2], in test [3], in test [4], in test [5] and in [6] was inactive. The result in test [7], in test [8], in test [9], in test [10], in test [11] and in test [12] was inactive. The call in [13], in test [14], in [15], in test [17], in test [18] and in [19] was inactive. The outcome in test [20] was inactive. For the same molecule, the AC50 in test [16] is 50 µM (active).
